Test results as given in PubChem BioAssay AID624351 (Southern Research Specialized Biocontainment Screening …, 2012).
Out of some 2,400 compounds screened, about 1,400 (58%) were called active. The set was probably picked from earlier hits. The list shows a part of the results. Values without a mark were called inactive.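 How the source made its calls: active means inhibition of 30% or more at any tested dose; inconclusive means primary hits over the limit that were never retested; inactive means the rest.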

Experiment: ADP Hunter readout inhibition without MgcRacGAP – biochemical, coupled enzyme counter-screen, artefact control for MgcRacGAP inhibitor project, dose response (AID 624351);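 further: signal is the ADP detection kit reading of free GDP without any GAP enzyme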;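 on inhibition: 0% = median positive control wells and 100% = median negative control wells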
Conditions: fluorescence, no MgcRacGAP; series mostly up to 80 µM; inhibition: at the top concentration
For `COc1ccc(-n2sc3ccccc3c2=O)cc1`, the “inhibition” value was 10.5%. With `C#CCOCCOCCOCCNc1nc(N2CCN(C(=O)[C@H](CCCN=C(N)N)n3cc(C(N)[C@H](C)CC)nn3)CC2)nc(N2CCN(C(=O)[C@H](CCCN=C(N)N)n3cc(C(N)[C@@H](C)CC)nn3)CC2)n1` (some centres not stated) the “inhibition” value was 3.3%. With `CC(=O)N1CCN(c2ccc(NCc3ccc(F)cc3)cc2)CC1` the IC50 was 10.9 µM (active). With `CC1(C)CC(NC(=O)N2c3ccccc3Sc3ccccc32)CC(C)(C)N1` the “inhibition” value was 8.31%. For `CCN1CCN(c2ccc(N=Cc3ccc(O)cc3O)cc2)CC1`, the IC50 was 38.2 µM (active). With `CCC(=O)c1ccccc1OCCN1CCN(CC)CC1` the “inhibition” value was 23.5%. With `CCN1CCN(CCOc2cccc(Cl)c2Cl)CC1` the “inhibition” value was 20.8%. In the case of `CC(C)c1ccc(/C=N/N2CCCCC2)cc1`, the “inhibition” value is reported as 15.9%. In the case of `COc1ccc(CN2CCN(Cc3ccc(C(F)(F)F)cc3)CC2)cc1`, the “inhibition” value is reported as 23.6%. For `CCN(CC)S(=O)(=O)c1ccc(C)c(NC(=O)CN2CCN(Cc3ccccc3)CC2)c1`, the “inhibition” value was 23.3%. With `CN(Cc1ccccc1)C(=O)C1CCCN(Cc2ccc(Cl)cc2)C1` (configuration not stated) the “inhibition” value was 13.7%. With `O=[S@]1Oc2ccccc2-c2ccccc21` the “inhibition” value was -2.21%. With `OCCN(C=NC1=NN(c2cccc(C(F)(F)F)c2)CC1)CCO` the IC50 was 42.2 µM (active). In the case of `Cc1c(Cl)sn(-c2ccc(Cl)cc2)c1=O`, the “inhibition” value is reported as 9.28%. In the case of `Cc1ccc(Nc2n[nH]c(=S)s2)cc1F`, the IC50 is reported as 50.3 µM (active). For `COc1cccc(Oc2cn[nH]c2-c2ccc(O)cc2O)c1`, the IC50 was 52.5 µM (active). In the case of `C/C(=N\Nc1cccc2cccnc12)c1ccc[nH]1`, the “inhibition” value is reported as 20.1%. In the case of `COc1cc(CN2CCC(C(=O)NC3CCCC3)CC2)ccc1O`, the “inhibition” value is reported as 15.2%. For `CCOc1cc(/C=N\NC(=O)c2c(C)nc3ccccn23)ccc1O`, the IC50 was 83.5 µM (active). With `Cc1ncc(CO)c(/C=N/Nc2ccc(C(F)(F)F)cn2)c1O` the “inhibition” value was -1.58%. With `COc1ccc(CN(C)CC(=O)Nc2ccc(Cl)cc2C(F)(F)F)c(OC)c1` the “inhibition” value was 15.9%. For `Cc1ccc(-c2csc3n[nH]c(=S)n23)cc1`, the IC50 was 61.8 µM (active). With `COc1ccccc1CN1CCN(Cc2cc(OC)c(OC)cc2OC)CC1` the “inhibition” value was 22.1%. For `C=C1c2cccc(O)c2C(=O)C2C(=O)[C@]3(O)C(=O)C(C(N)=O)C(=O)[C@@H](N(C)C)[C@@H]3[C@@H](O)[C@H]12` (some centres not stated), the “inhibition” value was -8.67%. With `COc1cc(C(=S)NC2CCCCC2)ccc1O` the IC50 was 36.7 µM (active). In the case of `c1ccc(OCCCN2CCCC2)cc1`, the “inhibition” value is reported as 19.4%. For `CCN(Cc1ccccc1)C1CCN(Cc2ccc(SC)cc2)CC1`, the “inhibition” value was 17.8%. With `Cc1nc2ccc(C(=O)Nc3ccc(N(C)C)cc3)cc2s1` the IC50 was 58.9 µM (active). For `COc1cc(/C=C2\C(=O)N(c3cccc(C(=O)O)c3)N=C2C)ccc1OCc1ccccc1`, the “inhibition” value was 3.07%. In the case of `COC1=C/C(=C/c2c(N)n3cc(C)sc3nc2=O)C=CC1=O`, the IC50 is reported as 82 µM (active). In the case of `COCCNCC(=O)Nc1ccc(C)c(S(=O)(=O)N2CCCCC2)c1`, the “inhibition” value is reported as 17.4%. For `C=CCOc1ccc(C=NNc2ccc(S(=O)(=O)Nc3ccccc3C(=O)O)cc2[N+](=O)[O-])cc1OC`, the “inhibition” value was 4.51%. With `COc1cc(/C=C/C(=O)OCC(=O)N2CC3(C)CC2CC(C)(C)C3)ccc1O` (configuration not stated) the IC50 was 44.7 µM (active). In the case of `CN1CC(=O)N(CC(=O)Nc2ccc(N(C)C)cc2)c2ccccc2C1=O`, the IC50 is reported as 58.4 µM (active). In the case of `COc1cc(/C=C2/SC(=S)N(c3c(C)n(C)n(-c4ccccc4)c3=O)C2=O)ccc1O`, the IC50 is reported as 48.2 µM (active). With `Oc1ccc(Br)cc1C=Nc1ccc2[nH]ncc2c1` the IC50 was 48.2 µM (active). With `CCOc1ccc(N)cc1OC` the IC50 was 43.1 µM (active). For `CCOC(=O)CSc1nc(N)c(C(=O)Nc2ccc(N(C)C)cc2)s1`, the IC50 was 32.8 µM (active). For `O=C(Nc1ccc(Nc2ccccc2)cc1)C1CC1`, the IC50 was 55.9 µM (active). In the case of `CN=c1scc(C)n1/N=C/c1cc(Br)c(O)c(OC)c1`, the IC50 is reported as 12.6 µM (active). For `Oc1ccc(NC(=S)Nc2ccccc2)cc1`, the IC50 was 55.5 µM (active). For `Cc1[nH]n(-c2cccc(Cl)c2)c(=O)c1-c1ccc(Cl)cc1`, the IC50 was 77.2 µM (active). With `C[n+]1ccc(/C=C/c2ccccc2O)c2ccccc21` the “inhibition” value was 5.2%. In the case of `COc1cc(/C=C(\C#N)c2nc3ccccc3[nH]2)ccc1O`, the IC50 is reported as 14.8 µM (active). For `CN(C)C(=S)N=c1ssc(=S)n1Cc1ccco1`, the “inhibition” value was 6.25%. In the case of `O=C(NN=Cc1ccc(O)cc1)c1ccccc1NS(=O)(=O)c1cccs1`, the IC50 is reported as 75.6 µM (active). For `O=C(Cc1cccs1)N/N=C\c1ccc(O)cc1`, the IC50 was 42.6 µM (active). With `COc1cccc(OC)c1NC(=O)CN1CCN(C)CC1` the “inhibition” value was 25.3%. For `Cc1cc(-c2n[nH]c(=S)n2/N=C/c2ccc(Br)s2)n[nH]1`, the IC50 was 80.5 µM (active). For `Cc1cccc(Nc2c(-c3ccc(O)cc3)nc3ncccn23)c1`, the IC50 was 31.7 µM (active). In the case of `Cc1cccc(CN2CCN(Cc3ccco3)CC2)c1`, the “inhibition” value is reported as 5.3%. In the case of `O=C1CCC(C2CCc3cc(O)ccc3C2)C1` (configuration not stated), the IC50 is reported as 77.7 µM (active). With `CCOc1cc(/C=N/Nc2ncnc(Cl)c2N)ccc1O` the IC50 was 30.7 µM (active). With `CN(C)/C=C/c1oc2ccc(O)cc2c1[N+](=O)[O-]` the IC50 was 14.2 µM (active). In the case of `O=C(/C=C/Nc1ccc(Nc2ccccc2)cc1)c1cccs1`, the “inhibition” value is reported as 23.6%. In the case of `CCn1c(=S)[nH]c2c(=O)n(C)c(=O)n(C)c21`, the IC50 is reported as 18.9 µM (active). For `Cc1ccc(C)c(-n2sc3ccc(F)cc3c2=O)c1`, the “inhibition” value was 12.9%. With `COc1cc(/C=N/NC(=O)CCNC(=O)c2ccccc2Cl)ccc1O` the IC50 was 32.2 µM (active). For `Cc1ccc(N2CC(C(=O)Nc3ccc(N(C)C)cc3)CC2=O)cc1C` (configuration not stated), the IC50 was 62.4 µM (active). For `CCC(=Nc1ccc(N)cc1)C1=C(O)C(C(=O)OC)C(C)(C)CC1=O` (configuration not stated), the IC50 was 7.76 µM (active). In the case of `Cc1ccc2c(c1)C(C)CC(C)(C)N2C(=O)CN1CCN(C)CC1` (configuration not stated), the “inhibition” value is reported as 25%. For `O=C1NC(=S)S/C1=C\c1cc(Cl)cc(Cl)c1O`, the “inhibition” value was 22.8%. In the case of `Oc1ccccc1C=NC1=NN(c2cccc(C(F)(F)F)c2)CC1`, the IC50 is reported as 16.9 µM (active). With `COc1cc(/C=N/NC(=O)CNC(=O)c2ccco2)ccc1O` the IC50 was 36.8 µM (active). With `CNC(=S)N/N=C/c1ccc(N2CCOCC2)s1` the “inhibition” value was -3.84%. With `CC(C)NCC#CCOc1ccc(Cl)cc1` the “inhibition” value was 15.6%. With `Cc1cnc(NC(=O)C(C)N2CCN(C)CC2)s1` (configuration not stated) the “inhibition” value was 24.8%. With `CCN1CCN(Cc2ccc(NC(=O)c3ccc(C)c(/C=C/c4cnc(Nc5cc(N6CCNCC6)nc(C)n5)cn4)c3)cc2C(F)(F)F)CC1` the “inhibition” value was -0.63%. With `CCCCNCC#CCOc1cc(C)ccc1C(C)C` the “inhibition” value was 13.2%. In the case of `O=c1nc2s/c(=C\c3ccc(-c4ccccc4[N+](=O)[O-])o3)c(=O)n2nc1-c1ccccc1`, the “inhibition” value is reported as -3.71%. In the case of `COc1ccc(NC(=S)NCC2CCN(c3ccc(OC)cc3)C2)cc1` (configuration not stated), the IC50 is reported as 52.5 µM (active). With `Clc1ccccc1CNCc1ccc2c(c1)OCO2` the “inhibition” value was 19.8%. For `N#C/C(=C/c1ccc(N2CCCCCC2)o1)c1ccc(Cl)cc1`, the “inhibition” value was 6.82%. For `O=C(COc1ccccc1[N+](=O)[O-])N/N=C/c1ccc(O)cc1`, the IC50 was 70.9 µM (active). For `Cc1cc2[nH]c3c4ccccc4nc(C)c3c2cc1C`, the “inhibition” value was 15.7%. In the case of `CCOC(=O)/C(C#N)=C1/C(=O)N(Cc2ccccc2)c2ccccc21`, the “inhibition” value is reported as 4.83%. With `COc1cc(/C=N/NC(=O)CNc2n[nH]c(=O)[nH]c2=O)ccc1O` the IC50 was 39.7 µM (active). With `Cc1ccc(OCCN2CCN(C)CC2)c([N+](=O)[O-])c1` the “inhibition” value was 19.3%. With `O=[N+]([O-])c1cccc(CN2CCN(c3cccc4[nH]ccc34)CC2)c1` the IC50 was 46.7 µM (active). With `c1cc2c(cc1CNc1ccc(N3CCOCC3)cc1)OCO2` the IC50 was 4.31 µM (active). With `Oc1ccc2ccc(Cl)cc2c1` the IC50 was 53.9 µM (active). In the case of `COc1cc(/C=N/NC(=O)c2c(-c3ccccc3)noc2C)ccc1O`, the IC50 is reported as 50.7 µM (active). In the case of `Cc1cc(O)ccc1Nc1nc(-c2cccs2)cs1`, the IC50 is reported as 44 µM (active). With `Cc1ccc2c(c1)[nH]c1c(N3CCN(Cc4ccccc4)CC3)ncnc12` the IC50 was 45.1 µM (active). In the case of `CCn1c(SC(C)C)nnc1-c1cc(-c2ccccc2)sc1N`, the IC50 is reported as 26.7 µM (active). For `COc1ccc(NC(=O)Cn2nnc(C(=O)NCc3cccs3)c2N)cc1Cl`, the “inhibition” value was 2.52%. In the case of `Nc1ccc2cc3[nH]c4cc(N)ccc4c3nc2c1`, the “inhibition” value is reported as -9.55%. For `CCCS(=O)(=O)N1CCN(Cc2ccco2)CC1`, the “inhibition” value was 15.8%. In the case of `Nc1ccc(C(=O)c2ccc3c(c2)OCCO3)cc1N`, the IC50 is reported as 24.2 µM (active). In the case of `O=C1CCCCCN1Sc1ccccc1`, the “inhibition” value is reported as 3.55%. In the case of `Nc1nc2cc(S(=O)(=O)NC3=NCCCCC3)ccc2s1`, the “inhibition” value is reported as 1.02%. With `CCc1ccc(OCCOCCN2CCN(C)CC2)cc1` the “inhibition” value was 19.5%. For `C/C(=N\Nc1nc2ccccc2[nH]1)c1cccs1`, the IC50 was 28.4 µM (active). With `CC[n+]1ccc(/C=C/c2ccc(N(C)C)cc2)c2ccccc21` the IC50 was 47 µM (active). For `O=C(O)c1ccccc1C(=O)Nc1ccc(Nc2ccccc2)cc1`, the IC50 was 62.4 µM (active). In the case of `O=C1C=C(Nc2ccc(O)cc2)CC(c2ccco2)C1` (configuration not stated), the IC50 is reported as 17.8 µM (active). For `CN(C)c1ccc(Sc2ccc3nc(N)nc(N)c3c2)cc1`, the IC50 was 53.7 µM (active). With `COc1ccc(NCc2cc3ccccc3[nH]c2=O)cc1` the IC50 was 77.4 µM (active). In the case of `COc1ccc(Nc2ccccc2)c(C)c1`, the IC50 is reported as 37.4 µM (active). In the case of `Cn1cccc1CC(=O)N/N=C/C=C/c1ccco1`, the “inhibition” value is reported as -26.5%. With `O=C(CNC(=O)c1cccs1)N/N=C/c1ccc(O)cc1O` the IC50 was 60.5 µM (active). In the case of `Cc1sc2ccc3sccc3c2[n+]1C`, the “inhibition” value is reported as 0.22%. For `O=C(c1cc(C2CC2)nn1-c1ccccc1)N1CCN(c2ccc(O)cc2)CC1`, the IC50 was 42.2 µM (active). In the case of `CCOc1cc(/C=N/NC(=O)C(=O)N2CCCC2)ccc1O`, the IC50 is reported as 60.6 µM (active). With `O=C(O)c1cc(N2N=C(C(F)(F)F)/C(=C/C=C/c3ccco3)C2=O)ccc1Cl` the “inhibition” value was 12.8%. With `Cc1cccc(/C(N)=N/OC(=O)N2c3ccccc3Sc3ccccc32)c1` the “inhibition” value was 26.5%. In the case of `COc1cc(CN(C)CCc2ccccn2)cc(OC)c1OC`, the “inhibition” value is reported as 26.4%.
